This is a sample that favours compounds with a hit; in the whole collection about 7.3% have one here.
Rab9 prom act = qHTS Assay for Rab9 Promoter Activators; Huh7 Rab9 promoter-luciferase reporter, luminescence, 24 h; Potency, µM (top dose mostly 9.22 µM), for the others: at the top dose activation, negative = inhibition, actives largely listed as activators; actives 2.8% (n = 320,000); AID 485297, 2010; note: % of control where 0% means no effect; nearly all actives have a fitted effect of over 60% in size
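Luminescence read-out: Huh7 cells stably expressing Rab9-luciferase, treated 24 h with compound at 37 °C, then lysed with luciferase reagent for 10 min at ambient before reading.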
FLuc counter = qHTS profiling assay for firefly luciferase inhibitor/activator using purifed enzyme and Km concentrations of substrates (counterscreen for miR-21 project). Luciferin 4-monooxygenase (Photinus pyralis), P08659. actives 6.9% (n = 360,000). purified FLuc, Km substrates, luminescence inhibition. Potency, µM (top dose mostly 57.5 µM), for the others: at the top dose activity change, negative = inhibition, most hits filed as inhibitors;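 note: plate controls were vehicle for no effect and reference inhibitor for full effect; nearly all actives have a fitted effect of over 55% in size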
Target sequence (P08659 whole entry, looked up): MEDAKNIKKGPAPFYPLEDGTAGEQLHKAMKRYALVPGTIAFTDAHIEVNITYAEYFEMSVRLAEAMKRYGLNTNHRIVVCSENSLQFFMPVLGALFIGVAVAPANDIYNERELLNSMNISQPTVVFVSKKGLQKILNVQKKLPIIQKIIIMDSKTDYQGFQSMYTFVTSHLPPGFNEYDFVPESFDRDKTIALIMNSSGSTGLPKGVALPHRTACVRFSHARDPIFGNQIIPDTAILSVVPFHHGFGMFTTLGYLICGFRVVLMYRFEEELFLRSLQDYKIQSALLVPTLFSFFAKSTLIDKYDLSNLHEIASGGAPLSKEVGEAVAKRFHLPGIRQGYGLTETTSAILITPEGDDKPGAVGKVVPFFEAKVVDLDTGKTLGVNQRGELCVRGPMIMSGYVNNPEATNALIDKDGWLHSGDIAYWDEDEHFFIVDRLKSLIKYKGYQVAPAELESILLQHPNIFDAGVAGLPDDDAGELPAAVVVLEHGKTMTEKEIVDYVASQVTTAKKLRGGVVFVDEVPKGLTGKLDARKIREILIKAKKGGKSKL
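Biochemical qHTS of compounds, final roughly 60 µM downward over six points, against 10 nM purified firefly luciferase using Km concentrations of substrates (10 uM D-luciferin, 10 uM ATP) in Tris acetate pH 7.5 buffer; luminescence output.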
ELG1 genotoxic = qHTS screen for small molecules that induce genotoxicity in human embryonic kidney (HEK293T) cells expressing luciferase-tagged ELG1 | HEK293T ELG1-luciferase reporter, luminescence, 16 h | Potency, µM (series often up to 46 µM), without a hit: top-dose activity change, positive = activation, usual class: activators | actives 1.3% (n = 330,000); note: % of control where 0% means no effect; nearly all actives have a fitted effect of over 60% in size
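Quantitative HTS format in 1536-well plates. HEK293T ELG1-luciferase reporter cells receive test compound and are incubated 16 hr at 37 °C, 5% CO2; ONE-Glo added, 30 min room temperature, then luminescence read.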
NPC1 prom act = qHTS Assay for NPC1 Promoter Activators | Huh7 NPC1 promoter luciferase reporter, 24 h | Potency, µM (series often up to 9.22 µM), inactives show top-dose activation, hits mostly activators | actives 2.4% (n = 320,000); note: % of control where 0% means no effect; nearly all actives have a fitted effect of over 60% in size
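Luciferase expression driven by the NPC1 promoter was measured in stably transfected Huh7 cells after a 24 h compound incubation, using a luciferase reagent and a luminescence read.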
Luc counter = Counterscreen for Luciferase (Kinase-Glo TM) Inhibition. Luciferin 4-monooxygenase (Photuris pensylvanica), Q27757. Kinase-Glo luciferase, ATP luminescence, 8 min. Potency, µM (highest dose often 38.3 µM), for inactives: top-dose activity change, negative = inhibition, actives largely listed as inhibitors. actives 0.28% (n = 200,000). AID 1379, 2008; note: % is set by controls: 0 for no effect and ±100 for the full control effect; nearly all actives have a fitted effect of over 60% in size
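Kinase-Glo luciferase light output from ATP and luciferin was measured with 10 uM ATP, within the enzyme's linear range. Buffer: 50 mM imidazole pH 7.2, 50 mM KCl, 7 mM MgCl2, 0.01% Tween 20, 0.05% BSA; luminescence read after 8 min at ambient temperature.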
SMN2 splice up = qHTS Assay for Enhancers of SMN2 Splice Variant Expression | HEK293 SMN2-luciferase splicing reporter, luminescence, 30-36 h | Potency, µM (doses to about 46.1 µM), inactives show at the top dose activity change, positive = activation, hits mostly activators | actives 2.8% (n = 210,000); note: % of control where 0% means no effect; nearly all actives have a fitted effect of over 55% in size
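HEK293 cells carry an SMN2 […]–luciferase reporter in which exon 7 inclusion puts luciferase in frame. Cells were plated 10-12 h before compound addition, then incubated 30-36 h at 37C. ONE-Glo luminescence was read; sodium butyrate at 4.5 mM final served as control.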
The depositor's hits bear a star; ? = inconclusive; · = no result given; [ ] = another dose, or the depositor's remark. Calls come from the whole dose curve; as a rule, active = well fitted curve in the direction sought with a large enough effect; inconclusive = small, poorly fitted or top-dose-only effect, or another doubt; inactive = no such curve, though single readings can be large; an effect the other way counts as inactive or inconclusive. Potency is the fitted concentration of half-maximal effect.

SMILES	Rab9 prom act	FLuc counter	ELG1 genotoxic	NPC1 prom act	Luc counter	SMN2 splice up
CCN(CC)c1ccc(NC(=O)Nc2ccc(C(C)=O)cc2)cc1	4%	0%	1%	1%	1%	10%
CC(=O)c1ccc(N2CCN(C(=O)c3cc4c(s3)CCCC4)CC2)cc1	17%	24µM*	14%	5%	-3%	11%
Cc1cc(Nc2cccc(C(F)(F)F)c2)nc2ccc(NC(=O)Cc3ccc(Cl)cc3)cc12	·	0%	·	·	·	·
Cc1ccc(NC(=O)c2ccc(Cl)nc2)cc1	?	?	28%	1%	0%	?
Cc1cc(=O)n(CC(=O)NCCC(C)C)c2c1c(C)nn2C	·	1%	·	·	·	·
CC1(C)CC(=O)C(N=Nc2ccc(-c3ccccc3)cc2)=C(O)C1	15%	2.1µM*	?	5%	-1%	18%
Cc1cccc(NC(=O)c2onc3c2CCCC3)c1C	2.8µM*	7.6µM*	?	4.5µM*	-12%	29%
O=C(NCc1ccccc1)c1ccc(NC(=O)c2ccco2)cc1	9%	1%	0%	6%	·	·
COC(=O)c1ccc(NC(=O)CC2C(=O)N(c3ccccc3)C(=O)N2Cc2ccc(F)cc2)cc1 (stereo unspecified)	·	-10%	·	·	·	·
CCCCOc1ccc(CNC(=O)c2cnc3sc(N4CCC(C)CC4)nn3c2=O)cc1	·	6%	·	·	·	·
O=C(CCc1nc(-c2cccs2)no1)Nc1cccc([N+](=O)[O-])c1	·	-17%	·	·	·	·
Cc1ccc(Cn2ccn(Cc3ccccc3F)c(=O)c2=O)cc1	·	-5%	·	·	·	·
COc1ccc(/C=C/C(=O)NCCCc2ccccc2)cc1	-5%	?	-2%	-3%	-4%	-16%
CN(C)C(=O)c1nc2ccccc2s1	1%	?	15%	10%	0%	18%
Cc1nc(N2CCOCC2)c2nc(-c3ccccc3)n(CC3CCN(C)CC3)c2n1	·	·	·	·	-4%	-14%
Cc1ccc(S(=O)(=O)c2cnc(SCC(=O)Nc3ccccc3C(F)(F)F)[nH]c2=O)cc1C	·	11µM*	·	·	·	-8%
CC1CCCN(c2ncnc3c2cnn3-c2ccc(F)cc2)C1 (stereo unspecified)	·	0.17µM*	·	·	·	·
CCn1nc(NS(=O)(=O)c2ccccc2)c2cc3cc(C)ccc3nc21	0%	15µM*	8%	0%	·	·
COc1cccc(CNC(=O)c2ccncc2)c1	0%	17µM*	-5%	4%	·	·
C(=N\Nc1nncc2ccccc12)/c1ccccc1	1.4µM*	0.54µM*	?	1.1µM*	·	·
CCCCN(C)CCCNC(=O)c1cc(-c2cccnc2)nc2ccccc12	-2%	1%	0%	-3%	·	·
Nc1ccc(/C=C/c2ccc3ncccc3c2)cc1	0.28µM*	0.3µM*	?	0.45µM*	·	·
Brc1ccc(-c2csc(/N=C/N3CCCC3)n2)cc1	?	15µM*	?	27%	-2%	-43%
CC(=O)Nc1ccc(N=Nc2c(C)[nH]n(C(N)=S)c2=O)cc1	?	15µM*	?	29%	1%	43%
O=C(Nc1nnc(SCc2ccccc2)s1)C1=COCCO1	3.5µM*	?	?	3.5µM*	·	·
SMILES	Rab9 prom act	FLuc counter	ELG1 genotoxic	NPC1 prom act	Luc counter	SMN2 splice up
Cc1ccccc1N1CCN(c2ccc(NC(=O)C3CCCCC3C(=O)O)cc2)CC1 (stereo unspecified)	1%	11µM*	1%	0%	-4%	-19%
CCOc1ccc(-c2nnc(SCC(=O)N3CCCC3)o2)cc1	?	21µM*	?	?	·	·
NNC(=O)c1ccccc1OCc1ccccc1	-4%	-3%	1%	-3%	·	·
O=[N+]([O-])c1nn(-c2ccc3c(c2)OCCO3)n(O)c1=NCc1ccc(F)cc1	3.5µM*	4.3µM*	?	?	-14%	4µM*
COc1ccc(NC(=O)CN(C)C(=O)c2ccc(-c3cccc(C(F)(F)F)c3)o2)cc1	9%	?	1%	14%	·	·
C/C(=N\Nc1cccc([N+](=O)[O-])c1)c1ccccc1O	?	19µM*	?	2%	·	·
O=S(=O)(/N=C(/Nc1nc2ccccc2s1)c1ccccc1)c1ccccc1	?	·	20%	9%	·	·
CN(C)c1ccc(NC(=O)Nc2ccc3snnc3c2)cc1	?	7.6µM*	12%	?	10%	-1%
CC(=O)NCCNc1nc(-c2ccccc2C(F)(F)F)nc2ccccc12	·	·	·	·	4%	-4%
CC1=NN(c2ccccc2)C(=O)/C1=C/c1cn(C)c2ccccc12	14%	6µM*	-2%	2%	·	·
COC(=O)c1ccc(COc2ccc(C(C)(C)C)cc2)o1	0.35µM*	17µM*	?	0.71µM*	·	·
CN(C(=O)CSc1ncnc2scc(-c3ccccc3)c12)C1CCS(=O)(=O)C1 (stereo unspecified)	-2%	0%	3%	1%	-2%	8%
N[C@](CC1c2ccccc2Oc2ccccc21)(C(=O)O)[C@@H]1C[C@@H]1C(=O)O	·	·	·	·	2%	·
CCC(=O)NC(=S)Nc1cccc(NC(=O)c2ccc(Cl)cc2Cl)c1	-8%	12µM*	0%	-14%	1%	-7%
CCOc1ccc2nc(NC(=O)CSc3nc(SC)ns3)sc2c1	?	24µM*	18%	22%	-1%	?
CS(=O)(=O)n1nc(-c2ccc(Cl)cc2)nc1SCc1ccccc1	?	·	15µM*	?	-2%	22%
CN(C)c1ccc(NC(=O)Nc2cccc(Cl)c2)cc1	1.8µM*	1.3µM*	?	2.2µM*	-2%	13µM*
CC(=O)c1cccc(NC(=O)NCc2cccs2)c1	-6%	?	-3%	0%	-6%	7%
O=C(COC(=O)c1ccc2ccccc2n1)c1ccccc1	-3%	6.7µM*	-17%	-2%	-7%	-20%
COC(=O)N/N=C\c1ccccc1OC/C=C/c1ccccc1	29%	17µM*	?	?	·	·
O=C(OCc1nc2ccccc2s1)c1cnccn1	4%	11µM*	?	-2%	-7%	-4%
CC(C)NC(=S)N/N=C/c1ccc2c(c1)OCCO2	?	6.7µM*	11%	28%	2%	9%
COC(=O)c1sc(Nc2ccccc2)nc1C	?	19µM*	?	?	-6%	24%
Oc1ccc(Br)cc1-c1cc(-c2ccccc2F)[nH]n1	-1%	-2%[2.3 µM]	0%	-5%	-3%	?
